Compound activity deposited in PubChem by Sanford-Burnham Center for Chemical Genomics.
Most compounds without a hit are left out; they make up all but 3% or so of the library.
SENP8 block-1: human SENP8 protease inhibitors, primary screen, biochemical, fluorescence, Nedd8 protein substrate, uHTS. AID 602440, 2012. inhibition, % at 20 µM. recombinant SENP8. 360,000 tested, 0.64% active; in the data active = inhibition mostly above about 40%, no sharp cut-off; inactive = mostly below about 27%
Target sequence (Q96LD8 whole entry, looked up): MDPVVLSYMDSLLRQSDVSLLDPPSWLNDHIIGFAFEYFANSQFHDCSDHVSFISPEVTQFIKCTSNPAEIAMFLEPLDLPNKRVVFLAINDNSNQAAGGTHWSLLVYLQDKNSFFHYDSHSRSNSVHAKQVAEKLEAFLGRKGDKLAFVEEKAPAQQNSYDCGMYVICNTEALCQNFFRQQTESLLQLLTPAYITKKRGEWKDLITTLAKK
SENP8 block-2: SENP8 protease inhibitors, primary screen, biochemical, luminescence. Sentrin-specific protease 8 (Homo sapiens), Q96LD8. purified SENP8, Z-RLRGG-aminoluciferin cleavage. inhibition, % at 10 µM. 330,000 tested, 1.2% active. AID 2540, 2010; in the data active = inhibition above about 50%
SENP6 block: SENP6 protease inhibitors, primary screen, biochemical, luminescence, uHTS; Sentrin-specific protease 6 (Homo sapiens), Q9GZR1; Recombinant SENP6 catalytic domain, aminoluciferin luminescence; inhibition, % at 10 µM; 330,000 tested, 1.8% active;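 active = inhibition above about 50% at the single tested dose, limit read from the data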;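 also: plate controls were DMSO wells with enzyme for no effect and DMSO wells lacking enzyme for full effect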
SENP7 inh: SENP7 protease inhibitors, primary screen, biochemical, luminescence, uHTS; Sentrin-specific protease 7 (Homo sapiens), Q9BQF6; recombinant SENP7, Z-RLRGG-aminoluciferin luminescence, 40 min; inhibition, % at 5 µM; 330,000 tested, 1.5% active;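 active = inhibition above about 50% at the single test dose, limit read from the data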;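 also: plate controls were DMSO with enzyme for no effect and no enzyme buffer wells for full effect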
Target sequence (Q9BQF6 706-1050 limits assumed): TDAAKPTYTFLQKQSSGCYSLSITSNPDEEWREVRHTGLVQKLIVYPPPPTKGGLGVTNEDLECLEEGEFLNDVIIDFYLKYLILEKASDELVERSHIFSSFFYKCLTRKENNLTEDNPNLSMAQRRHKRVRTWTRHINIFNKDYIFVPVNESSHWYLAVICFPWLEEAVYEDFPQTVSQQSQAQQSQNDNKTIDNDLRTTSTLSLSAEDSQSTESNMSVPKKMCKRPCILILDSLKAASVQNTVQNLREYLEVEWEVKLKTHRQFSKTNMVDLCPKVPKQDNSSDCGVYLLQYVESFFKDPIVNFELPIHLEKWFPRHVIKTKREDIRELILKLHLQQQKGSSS
C8 TRAIL sens: viability loss with TRAIL in NB7+C8 cells, primary screen, TRAIL sensitizer project, cell-based, ATPlite luminescence. inhibition (viability loss, TRAIL sensitization), % at 10 µM. 360,000 tested, 1% active. AID 624354, 2012;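 active = compounds causing at least 50% loss of cell viability in the single-dose screen, relative to plate controls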
PPC-1+TRAIL kill: compounds killing PPC-1 cancer cells with TRAIL present, primary screen, TRAIL potentiator project, ATPLite luminescence, uHTS. PPC-1 cells + TRAIL, ATPLite viability luminescence. cell killing (% activity), % at 4 µM or 5 µM. 220,000 tested, 0.41% active. AID 1443, 2008;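 active = cell killing above 50% in the first pass at 4 µM, then a duplicate retest at 5 µM averaging 50% or more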;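 also: plate controls were cells with TRAIL plus DMSO for no effect and medium-only wells lacking cells for full effect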
PPC1 cytotox: cytotoxicity in PPC-1 cells, confirmation, cytotoxicity control for TRAIL apoptosis potentiator project, cell-based, ATP content luminescence. shares compounds with PPC-1+TRAIL kill. PPC-1 viability, ATPlite luminescence, overnight. cytotoxicity, % at 5 µM. 1,200 tested, 50% active. AID 1447, 2008;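 active = reconfirmed compounds whose average cytotoxicity reaches 50% or more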;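 also: 0% = DMSO-treated cells and 100% = wells holding medium but no cells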
* = called active by the depositor.

Results for COc1ccc(NC(=S)NNC(=O)CNc2ccc(Cl)cc2)cc1 ?
SENP8 block-1: 21.7; SENP8 block-2: -10.3; SENP6 block: -19.7; SENP7 inh: -1.4; C8 TRAIL sens: -8.8; PPC-1+TRAIL kill: -2.1

How did CN(C)C(=O)c1ccccc1NC(=O)Cc1cccc2ccccc12 do in these assays?
SENP8 block-1: 19.6; SENP8 block-2: -12.2; SENP6 block: -12.9; SENP7 inh: 3.9; C8 TRAIL sens: -14.2

How did CCn1c(-c2ccc(N(C)C)cc2)nc2ccccc21 do in these assays?
SENP8 block-1: -246.6; SENP8 block-2: 12.2; SENP6 block: 42.6; SENP7 inh: 36.2; C8 TRAIL sens: 65.2*; PPC-1+TRAIL kill: 60.2*; PPC1 cytotox: 59.9*

Results for CN(C)c1ccc(C(=O)C=Cc2ccc([N+](=O)[O-])cc2)cc1 ?
SENP8 block-1: 37.8; C8 TRAIL sens: -5.1

How did O=C(O)c1ccc(CSc2nnc(SCc3ccccc3)s2)cc1 do in these assays?
SENP8 block-1: 16.4; SENP8 block-2: 2.9; SENP6 block: -26.2; SENP7 inh: -1.6; C8 TRAIL sens: -4.8; PPC-1+TRAIL kill: 8.7

How did COc1cccc(-c2nnn(CC(=O)Nc3cc(OC)c(NC(=O)c4ccco4)cc3OC)n2)c1 do in these assays?
SENP8 block-1: -86.7; SENP8 block-2: -12.8; SENP6 block: -13.6; SENP7 inh: -5.8; C8 TRAIL sens: -2.8; PPC-1+TRAIL kill: 7.9; PPC1 cytotox: 18.7

What do the screens show for `CCN1CCN(Cc2ccc(NC(=O)c3cc(NC(=O)C(=O)c4c[nH]c5ccccc45)cc(OC)c3)cc2C(F)(F)F)CC1`?
SENP8 block-1: 0.2; SENP8 block-2: -7.5; SENP6 block: -13.4; SENP7 inh: 4.7; C8 TRAIL sens: 92.5*; PPC-1+TRAIL kill: 16.9; PPC1 cytotox: 19.5

What do the screens show for `O=C(O)CC(NC(=O)c1ccccc1NC(=O)c1ccccc1)C(=O)O` (configuration not stated)?
SENP8 block-1: 6.5; SENP8 block-2: -9.4; SENP6 block: -13.0; SENP7 inh: -1.2; C8 TRAIL sens: -4.3; PPC-1+TRAIL kill: 4.7; PPC1 cytotox: 3.3

What do the screens show for `Cc1cc(N/N=C/c2cccc(Cl)c2)nc(-n2nc(C)cc2C)n1`?
SENP8 block-1: 13.2; SENP8 block-2: -8.0; SENP6 block: -22.6; SENP7 inh: -6.7; C8 TRAIL sens: 14.0; PPC-1+TRAIL kill: 6.3

What do the screens show for `c1ccc(-c2cn(-c3ccccc3)c3[n+]2CCS3)cc1`?
SENP8 block-1: 1.3; SENP8 block-2: -13.8; SENP6 block: -8.4; SENP7 inh: -2.1; C8 TRAIL sens: 22.8; PPC-1+TRAIL kill: 14.3

What do the screens show for `FC(F)(F)Oc1ccccc1C(c1nnnn1C1CCCC1)N1CCN(C/C=C/c2ccccc2)CC1` (configuration not stated)?
SENP8 block-1: 12.1; C8 TRAIL sens: 0.2

How did COC(=O)C(C(=O)OC)c1ccccc1NS(=O)(=O)c1ccc(C)cc1 do in these assays?
SENP8 block-1: 8.2; C8 TRAIL sens: 2.0

What do the screens show for `Cc1cc(C)c(S(=O)(=O)N2CCOC2CNC(=O)C(=O)NCCN2CCOCC2)c(C)c1` (configuration not stated)?
SENP8 block-1: 3.5; SENP8 block-2: -3.7; SENP6 block: -13.9; SENP7 inh: -7.9; C8 TRAIL sens: 4.0

How did C=CCNCc1cccn1-c1sc2c(c1C#N)CCCC2 do in these assays?
SENP8 block-1: 25.4; SENP8 block-2: 3.2; SENP6 block: -6.7; SENP7 inh: 10.5; C8 TRAIL sens: 11.8; PPC-1+TRAIL kill: -3.1; PPC1 cytotox: 7.7

Results for NC(CCCCc1ccccc1)c1cccc2ccccc12 (configuration not stated) ?
SENP8 block-2: -9.6; SENP6 block: -18.2; SENP7 inh: -0.5

Results for Cc1cc(N=Nc2ccc(C)c(N=Nc3cc(C)c(N)cc3N)c2)c(N)cc1N ?
SENP8 block-1: 30.7; SENP8 block-2: 52.6*; SENP6 block: 52.1*; SENP7 inh: 5.8; C8 TRAIL sens: 50.9*; PPC-1+TRAIL kill: 64.2*; PPC1 cytotox: 63.0*

How did CC(Nc1ccc(S(=O)(=O)N2CCN(C)CC2)cc1[N+](=O)[O-])c1ccccc1 (configuration not stated) do in these assays?
SENP8 block-1: 13.4; SENP8 block-2: 7.9; SENP6 block: 0.1; SENP7 inh: 5.9; C8 TRAIL sens: 6.6

What do the screens show for `CC1(C)NC(=O)N(CC(=O)OCC(=O)Nc2cc(S(=O)(=O)N3CCCCCC3)ccc2Cl)C1=O`?
SENP8 block-1: 17.6; SENP8 block-2: 3.7; SENP6 block: 2.7; SENP7 inh: 5.6; C8 TRAIL sens: 0.0; PPC-1+TRAIL kill: 3.8

How did CCc1ccc(Nc2nnc(SCC(=O)NC(=O)c3cccn3C)s2)cc1 do in these assays?
SENP8 block-1: 2.8; SENP8 block-2: -0.6; SENP6 block: -18.1; SENP7 inh: 9.8; C8 TRAIL sens: 45.2; PPC-1+TRAIL kill: 45.5; PPC1 cytotox: 40.7

What do the screens show for `CCC(NS(=O)(=O)c1ccc(C)cc1)C(=O)N1CCOCCOCCOCCOCC1` (configuration not stated)?
SENP8 block-1: 13.1; SENP8 block-2: 0.5; SENP6 block: -8.7; SENP7 inh: 2.0; C8 TRAIL sens: -3.6

Results for Nc1cccc(N=[N+]([O-])c2cccc(N)c2)c1 ?
SENP8 block-1: 27.6; C8 TRAIL sens: 17.3

Results for Cc1ccc2oc(/N=C(\N)NC(=O)C(C)(C)C)nc2c1 ?
SENP8 block-1: -1.5; SENP8 block-2: 36.4; SENP6 block: 36.9; SENP7 inh: 64.8*; C8 TRAIL sens: 86.3*; PPC-1+TRAIL kill: 83.2*; PPC1 cytotox: 83.1*

How did CCCCN(C)S(=O)(=O)c1c(C)[nH]c(=O)[nH]c1=O do in these assays?
SENP8 block-1: 13.0; SENP8 block-2: -2.5; SENP6 block: -4.8; SENP7 inh: 14.2; C8 TRAIL sens: 5.4; PPC-1+TRAIL kill: 4.5; PPC1 cytotox: 0.4

How did O=C(O)/C=C/C(=O)Nc1ccccc1C(=O)OCC(=O)c1ccc2c(c1)OCCO2 do in these assays?
SENP8 block-1: -72.9; SENP8 block-2: 40.7; SENP6 block: 33.8; SENP7 inh: 24.5; C8 TRAIL sens: 52.8*; PPC-1+TRAIL kill: 78.3*; PPC1 cytotox: 78.9*
